Screening data (PubChem BioAssay)
The sample as a whole holds a higher share of hits than the screen did.
12-LOX inh – blocks human arachidonate 12S-lipoxygenase | P18054 | purified 12hLO, xylenol orange hydroperoxide absorbance | Potency, µM (titrated, usually from 108 µM), without a hit: at the highest dose activity change, negative = inhibition, most hits filed as inhibitors | actives 1.1% (n = 580,000); also: potency is read from the fitted curve at half-maximal effect
Target sequence (P18054 whole entry, looked up): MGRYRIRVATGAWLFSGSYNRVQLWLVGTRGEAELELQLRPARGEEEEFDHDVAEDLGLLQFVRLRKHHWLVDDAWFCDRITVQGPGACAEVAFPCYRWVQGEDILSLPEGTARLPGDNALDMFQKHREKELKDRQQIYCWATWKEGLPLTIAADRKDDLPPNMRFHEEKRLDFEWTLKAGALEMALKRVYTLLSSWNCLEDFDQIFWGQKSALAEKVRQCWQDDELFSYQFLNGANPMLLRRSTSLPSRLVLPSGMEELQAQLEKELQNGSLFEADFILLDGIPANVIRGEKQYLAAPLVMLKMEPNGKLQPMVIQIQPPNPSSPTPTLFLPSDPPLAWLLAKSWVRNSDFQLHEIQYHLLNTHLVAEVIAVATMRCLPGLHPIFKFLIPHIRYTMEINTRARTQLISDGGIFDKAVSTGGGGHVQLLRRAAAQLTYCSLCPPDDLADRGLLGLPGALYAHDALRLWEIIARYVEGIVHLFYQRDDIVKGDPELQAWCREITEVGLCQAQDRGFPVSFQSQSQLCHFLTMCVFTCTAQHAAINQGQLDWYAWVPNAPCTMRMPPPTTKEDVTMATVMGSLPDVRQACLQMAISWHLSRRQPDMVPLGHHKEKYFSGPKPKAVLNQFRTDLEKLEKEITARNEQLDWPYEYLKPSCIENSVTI
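Purified human 12hLO (150 nM final) in 25 mM Hepes, 0.01% Triton X-100, pH 7.0 was preincubated 15 min at room temperature with compound. Then 40 uM arachidonic acid was added, 30 min. Hydroperoxide was read by Fe-XO absorbance ratio 573/405 nm.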
HT1080NT lethal – kills 2HG-producing HT-1080-NT fibrosarcoma cells | Potency, µM (highest dose often 46.1 µM), inactives show at the top dose activity, negative = less viability, usual class: cytotoxic | HT-1080-NT fibrosarcoma viability, CellTiter-Glo ATP luminescence, 48 h | actives 1.6% (n = 360,000);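 also: NT is the 2HG producing partner of a matched IDH1 knockdown line; potency is read from the fitted curve at half-maximal effect; 0% = DMSO-treated cells and -100% = media-only wells without cells; nearly all actives have a fitted effect of over 55% in size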
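Toxicity toward the 2HG-producing NT line was scored as %Activity, normalised to DMSO and no-cell wells, from CellTiter-Glo luminescence after 48 hours' treatment.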
HT1080 IDH1KD tx – HT-1080 IDH1 knockdown cell toxicity (counter line); AID 686971; HT-1080 IDH1 knockdown viability, ATP luminescence, 48 h; Potency, µM (titrated, usually from 46.1 µM), without a hit: at the top dose activity, negative = toxicity, usual class: cytotoxic; actives 2% (n = 360,000);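 also: potency is read from the fitted curve at half-maximal effect; 0% = DMSO wells and -100% = cell-free medium wells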
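HT-1080-IDH1KD cells (IDH1 knocked down), 750/well in RPMI with 5% FBS, treated with compound 48 h at 37 degrees C. Viability by CellTiter-Glo luminescence, normalised to DMSO and no-cell wells; concentration-response curves classed.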
DT40 TDP1 no CPT – qHTS for Inhibitors of human tyrosyl-DNA phosphodiesterase 1 (TDP1): qHTS in cells in absence of CPT; DT40 Tdp1-/- hTDP1 cells, no CPT, ATP luminescence, 48 h; actives 15% (n = 420,000); Potency, µM (doses to about 46.2 µM), for inactives: top-dose activity change, negative = growth inhibition, most hits filed as inhibitors; also: potency is read from the fitted curve at half-maximal effect; nearly all actives have a fitted effect of over 55% in size
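Camptothecin absent (DMSO only). Human TDP1-complemented DT40 knockout cells, 400 cells/well, 37 °C for minimum 48 hr; ATP measured via CellTiter-Glo, 30 min dark incubation, luminescence.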
TDP1 cell CPT – growth inhibition of DT40 Tdp1-/-;hTDP1 cells with camptothecin (screen for TDP1 inhibitors) | actives 12% (n = 420,000) | AID 686979 | Potency, µM (doses to about 46.2 µM), without a hit: top-dose activity change, negative = growth inhibition, usual class: inhibitors | chicken DT40 Tdp1-/-;hTDP1 cells + 20 nM CPT, ATP luminescence, 48 h; also: potency is read from the fitted curve at half-maximal effect; nearly all actives have a fitted effect of over 55% in size
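Chicken DT40 Tdp1-/- cells complemented with human TDP1, 400 cells/well, exposed to compounds plus 20 nM camptothecin for at least 48 h at 37 C; viability read as ATP content by CellTiter-Glo luminescence.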
IL1B secr inh – inflammasome signaling inhibition, IL-1 beta readout; THP-1 LPS/ATP IL-1B secretion, AlphaLISA, 16 h; active compounds read low; activity change, % at 57.5 µM; actives 4.7% (n = 360,000); AID 743279; in the data active = activity change below about -50%; inconclusive = mostly about -30% to -49%
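THP-1 cells pretreated 1 hr with compounds (up to 57.5 uM final), then stimulated with LPS (250 ng/mL final) plus ATP (1.25 mM final); secreted IL-1B measured by AlphaLISA after 16 hr, decreased signal indicating inhibition.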
Starred values were filed as active, the others as inactive; [ ] = dose if it differs, or a comment. Unless noted, calls follow the shape of the dose curve; as a rule, active = well fitted curve in the direction sought with a large enough effect; inconclusive = small, poorly fitted or top-dose-only effect, or another doubt; inactive = no such curve, though single readings can be large; an effect the other way counts as inactive or inconclusive. Unless noted, % is scaled to controls: 0 for no effect and ±100 for the full control effect.

`COc1ccc(Nc2nc(NCc3ccco3)nc(N/N=C/c3ccc(O)cc3)n2)cc1` gave 12-LOX inh -21.0%, HT1080NT lethal 1.7%, HT1080 IDH1KD tx 12.0%, DT40 TDP1 no CPT inconclusive, TDP1 cell CPT inconclusive and IL1B secr inh -69.2*.
For O=C(O)c1ccc(COc2ccc(Cl)cc2)cc1 the results were 12-LOX inh -26.3%.
Screening CCOC(=O)COc1ccc(S(=O)(=O)NCc2cccnc2)cc1 returned 12-LOX inh 2.9%[57.4 µM], HT1080NT lethal 0.0%, HT1080 IDH1KD tx 12.7%, DT40 TDP1 no CPT -6.4%, TDP1 cell CPT 0.4% and IL1B secr inh 24.4.
COc1cc(/C=N/O)ccc1Oc1ccc([N+](=O)[O-])cc1[N+](=O)[O-] was read as 12-LOX inh -0.9%, HT1080NT lethal -22.7%, HT1080 IDH1KD tx -25.8%, DT40 TDP1 no CPT 18.4µM*, TDP1 cell CPT inconclusive and IL1B secr inh 0.0.
Screening O=S1(=O)CC(N2CCCC2)CN1Cc1ccc(F)cc1 (stereo not drawn) returned 12-LOX inh inconclusive, HT1080NT lethal 10.9%, HT1080 IDH1KD tx 20.3%, DT40 TDP1 no CPT -24.5%, TDP1 cell CPT -1.2% and IL1B secr inh 20.5.
CCOc1ccc(S(=O)(=O)N2c3ccccc3CC2C)cc1 (stereo not drawn) was read as 12-LOX inh -14.3%, HT1080NT lethal 3.16µM*, HT1080 IDH1KD tx inconclusive, DT40 TDP1 no CPT 0.92µM*, TDP1 cell CPT 0.651µM* and IL1B secr inh 35.8.
For O=C(Cc1cn2ccsc2n1)N1CCCn2nc(C(O)C3CC3)cc2C1 (stereo not drawn) the results were 12-LOX inh 44.7µM*.
Screening CC1CCc2c(cc(-c3ccccc3)n2-c2ccc(C(=O)NC(C)C)cc2)C1 (stereo not drawn) returned 12-LOX inh -10.2%, DT40 TDP1 no CPT 20.6µM* and TDP1 cell CPT inconclusive.
Screening CCN(CC)C(=O)C1=C(C)N(Cc2ccc(F)cc2)C(=O)C(CC(=O)NCc2cccs2)C1 (stereo not drawn) returned 12-LOX inh inconclusive, HT1080NT lethal 0.9%, HT1080 IDH1KD tx 5.1%, DT40 TDP1 no CPT -8.5%, TDP1 cell CPT -5.8% and IL1B secr inh inconclusive.
For Cc1ccc(NC(=O)CN2C(=O)COc3ccc(S(=O)(=O)N4CCCCC4)cc32)cc1N(C)C the results were 12-LOX inh -17.1%, DT40 TDP1 no CPT 20.6µM* and TDP1 cell CPT 23.1µM*.
For Cc1cccc2cc(CN(CCCO)C(=O)Nc3ccccc3Cl)c(=O)[nH]c12 the results were 12-LOX inh 30.1%, HT1080NT lethal -15.7%, HT1080 IDH1KD tx -7.3%, DT40 TDP1 no CPT -21.2%, TDP1 cell CPT inconclusive and IL1B secr inh -23.2.
CC(=O)Nc1ccc2nc(-c3cc(C)ccc3C)[nH]c2c1 was read as 12-LOX inh -7.1%, DT40 TDP1 no CPT 3.26µM* and TDP1 cell CPT 3.26µM*.
CCc1ccc(-c2cc3c(=O)[nH]nc(SCC(=O)NC4CCCC4)n3n2)cc1 was read as 12-LOX inh -3.2%.
For Cc1ccc(Nc2nc(C)cs2)cc1 the results were 12-LOX inh -18.2%, HT1080NT lethal 11.3%, HT1080 IDH1KD tx 19.9%, DT40 TDP1 no CPT inconclusive, TDP1 cell CPT inconclusive and IL1B secr inh -2.3.
`COc1cccc(S(=O)(=O)Nc2ccc3c(c2)C(=O)N(C)C[C@H](OC)[C@H](C)CN(Cc2ccccc2F)[C@@H](C)CO3)c1` gave 12-LOX inh inconclusive, HT1080NT lethal inconclusive, HT1080 IDH1KD tx inconclusive, DT40 TDP1 no CPT 8.2µM*, TDP1 cell CPT 9.2µM* and IL1B secr inh inconclusive.
CCc1ccc(NS(=O)(=O)c2ccc3[nH]cc(C(=O)N(C)Cc4ccco4)c(=O)c3c2)cc1 was read as 12-LOX inh inconclusive, HT1080NT lethal -4.0%, HT1080 IDH1KD tx -11.8%, DT40 TDP1 no CPT 14.6µM*, TDP1 cell CPT inconclusive and IL1B secr inh 34.1.
Screening CC(C)NC(=S)NC(=O)c1ccc(Cl)cc1Cl returned 12-LOX inh inconclusive, HT1080NT lethal 3.1%, HT1080 IDH1KD tx -17.5%, DT40 TDP1 no CPT inconclusive, TDP1 cell CPT inconclusive and IL1B secr inh 64.9.
Screening O=C(NCc1ccccc1Cl)c1ccc(Cn2c(SCc3ccccc3)nc3cccnc32)cc1 returned 12-LOX inh -9.4%, DT40 TDP1 no CPT inconclusive and TDP1 cell CPT inconclusive.
`CN(Cc1cnc2nc(N)nc(N)c2n1)c1ccc(C(=O)NC(CCC(=O)O)C(=O)O)c2ccccc12` (stereo not drawn) gave 12-LOX inh -2.5%, HT1080NT lethal inconclusive, HT1080 IDH1KD tx 0.0058µM*, DT40 TDP1 no CPT 0.0517µM*, TDP1 cell CPT 0.092µM* and IL1B secr inh 23.6.
For Cc1ccccc1-c1cc2nc(NCCOc3ccccc3)n(C)c(=O)c2s1 the results were 12-LOX inh -11.6%, HT1080NT lethal 7.3%, HT1080 IDH1KD tx 28.2%, DT40 TDP1 no CPT inconclusive, TDP1 cell CPT inconclusive and IL1B secr inh 20.5.
Screening O=C(c1cccc(F)c1)N1CCC2(CC1)CCN(c1ncccn1)CC2 returned 12-LOX inh -7.6%[57.4 µM], DT40 TDP1 no CPT 18.4µM* and TDP1 cell CPT inconclusive.
For CSc1cccc(NC(=O)Cn2nc3c(cc2=O)CCCCC3)c1 the results were 12-LOX inh 117.2%.
O=C(c1ccc2c(c1)OCO2)N1CCN(c2cccc(C(F)(F)F)c2)CC1 was read as 12-LOX inh -7.8%, HT1080NT lethal 18.4µM*, HT1080 IDH1KD tx inconclusive, DT40 TDP1 no CPT 20.6µM*, TDP1 cell CPT 18.4µM* and IL1B secr inh -15.8.
For CCc1ccc(C2=Nn3c(nnc3-c3cccs3)SC2)cc1 the results were 12-LOX inh inconclusive, HT1080NT lethal -22.5%, HT1080 IDH1KD tx inconclusive, DT40 TDP1 no CPT 20.6µM*, TDP1 cell CPT inconclusive and IL1B secr inh -6.2.
`Cc1nnc2n1C(C)CN(C(=O)COc1ccc(-n3cnnn3)cc1)C2` (stereo not drawn) gave 12-LOX inh 8.5%.
